Inconclusive results are not listed. Active and inactive are the calls of the source. The call rests on the fitted dose curve; in most records, active means well fitted inhibition curve with a large enough effect; inconclusive means small, poorly fitted or top-dose-only effect, or effect the other way; inactive means flat fitted curve, though single readings scatter. Where a SMILES comes first, the peptide text is derived from it. [ ]: non-standard residue; d: D form. pGlu = O=C1CC[C@@H](C(=O)O)N1; Thz = O=C(O)[C@@H]1CSCN1
What follows are compounds tested against ATP-dependent 6-phosphofructokinase (Trypanosoma brucei brucei) (UniProt O15648) (assay: qHTS Assay to Find Inhibitors of T. brucei phosphofructokinase: hit validation (AID 492961;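 further: luminescence reports ADP formed as PFK phosphorylates fructose-6-phosphate with ATP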)). Conditions: T. brucei PFK, ADP-Glo luminescence; series mostly up to 51.4 µM.
Sequence of ATP-dependent 6-phosphofructokinase (Trypanosoma brucei brucei) (O15648 whole entry, looked up): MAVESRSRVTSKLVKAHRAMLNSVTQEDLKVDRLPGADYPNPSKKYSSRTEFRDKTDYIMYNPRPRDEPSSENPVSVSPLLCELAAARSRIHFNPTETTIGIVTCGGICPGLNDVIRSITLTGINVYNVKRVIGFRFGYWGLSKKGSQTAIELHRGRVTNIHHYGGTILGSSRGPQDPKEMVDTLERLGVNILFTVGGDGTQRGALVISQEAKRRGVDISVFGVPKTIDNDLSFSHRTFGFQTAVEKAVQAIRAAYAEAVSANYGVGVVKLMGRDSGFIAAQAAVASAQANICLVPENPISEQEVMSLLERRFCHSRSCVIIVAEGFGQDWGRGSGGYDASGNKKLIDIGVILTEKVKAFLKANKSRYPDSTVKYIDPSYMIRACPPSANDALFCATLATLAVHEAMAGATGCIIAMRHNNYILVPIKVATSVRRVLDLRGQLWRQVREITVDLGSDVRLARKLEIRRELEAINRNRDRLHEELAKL
How it was run: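 In this biochemical qHTS validation, titrated compounds were tested against 1.25 nM PFK with 0.1 mM ATP and 0.5 mM F6P. Percent activity came from controls lacking or containing enzyme.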

Compound | outcome
O=C(CCN1CCN(CCO)CC1)N1c2ccccc2Sc2ccc(C(F)(F)F)cc21 | inactive
C=CCCCCCCCCC(=O)O | inactive
O=C(O)Cc1ccc(-c2ccccc2)cc1 | inactive
O=C1CN(/N=C/c2ccc([N+](=O)[O-])o2)C(=O)N1 | inactive
COC(=O)C1=C(C)NC(C)=C(C(=O)OCC(C)C)C1c1ccccc1[N+](=O)[O-] (stereo not given) | inactive
COc1cc2c3cc1Oc1cc(ccc1O)C[C@@H]1c4c(cc(OC)c(O)c4Oc4ccc(cc4)C[C@@H]3N(C)CC2)CC[N+]1(C)C | inactive
CC(C(=O)O)c1ccc2c(c1)[nH]c1ccc(Cl)cc12 (stereo not given) | inactive
Nc1c(CC(=O)O)cccc1C(=O)c1ccc(Br)cc1 | inactive
COc1ccc(-c2cc(=S)ss2)cc1 | inactive
Cc1[nH]cnc1CN1CCc2c(c3ccccc3n2C)C1=O | inactive
O=C(O)[C@H](O)[C@@H](O)[C@H](O)[C@H](O)CO | inactive
O=C(O)COc1ccc(C(=O)c2cccs2)c(Cl)c1Cl | inactive
CCCCCCCCCCCCCCCC(=O)OC(C)C | inactive
Cc1ccc(C(=O)c2ccc(CC(=O)O)n2C)cc1 | inactive
O=C1CN(/N=C/c2ccc(-c3ccc([N+](=O)[O-])cc3)o2)C(=O)N1 | inactive
C=CCN1C(=O)C(CC(C)C)NC1=S (stereo not given) | inactive
Nc1cc(-c2ccncc2)c[nH]c1=O | inactive
O=C(Nc1ccc(C(=O)O)c(O)c1)c1ccccc1 | inactive
C[S+](CC[C@H](N)C(=O)O)C[C@H]1O[C@@H](n2cnc3c(N)ncnc32)[C@H](O)[C@@H]1O (stereo not given in full) | inactive
CCCCCCCCCCCCCCCCCC(=O)O | inactive

Compound | outcome
NC(=O)C(c1ccccc1)(c1ccccc1)[C@@H]1CCN(CCc2ccc3c(c2)CCO3)C1 | inactive
Cc1cc(O)c2ccccc2c1O | inactive
C=C(Nc1ccc(OCC)cc1)Nc1ccc(OCC)cc1 | inactive
Cc1nc2ccccc2n1Cc1ccc(Cl)cc1 | inactive
c1ccc2sc(SN3CCOCC3)nc2c1 | inactive
CCCOC(=O)c1ccc(O)cc1 | inactive
Cc1c(Nc2ncccc2C(=O)O)cccc1C(F)(F)F | inactive
CC1(C)C[C@@H]1C(=O)N/C(=C\CCCCSC[C@H](N)C(=O)O)C(=O)O | inactive
CCCCC[C@H](O)/C=C/[C@@H]1[C@@H](C/C=C\CCCC(=O)O)[C@@H](O)C[C@H]1O | inactive
c1ccc2sc(SSc3nc4ccccc4s3)nc2c1 | inactive
O=C(O)[C@H](CC(=O)N1C[C@H]2CCCC[C@H]2C1)Cc1ccccc1 | inactive
CC1(C)S[C@@H]2[C@H](NC(=O)[C@H](NC(=O)N3CCN(S(C)(=O)=O)C3=O)c3ccccc3)C(=O)N2[C@H]1C(=O)O | inactive
CCCC(=O)OC[C@@H](OC(=O)CCC)[C@@H](OC(=O)CCC)[C@H](Cn1c2nc(=O)[nH]c(=O)c-2nc2cc(C)c(C)cc21)OC(=O)CCC | inactive
COc1cc(/C=C/C(=O)N2CCN(CC(=O)N3CCCC3)CC2)cc(OC)c1OC | inactive
O=C1CC[C@@H](C(=O)N2CSC[C@H]2C(=O)O)N1 ([pGlu]-[Thz]-OH) | inactive
O=C(OCc1ccccc1)c1ccccc1 | inactive
CCOC(=O)c1ccccc1O | inactive
CCCCCCOc1ccccc1C(N)=O | inactive
CN1[C@@H]2CC[C@H]1CC(OC(c1ccccc1)c1ccccc1)C2 (stereo not given in full) | inactive
CCCSc1ccc2nc(NC(=O)OC)[nH]c2c1 | inactive
